Common to all, as to test: NCI-60 one-dose screen, 48 h (100 = growth as untreated, 0 = no growth, -100 = all killed)
One experiment relates to NCI-H23 lung. The settings on record: 10 µM unless noted.
Another experiment concerns NCI-H322M lung. The note with it: 10 µM unless noted.
In another experiment the test system is HOP-62 NSCLC. The note with it: 10 µM unless noted.
The test system of the next experiment is NCI-H460 lung. The note with it: 10 µM unless noted.
For a further experiment, the system named is NCI-H522 lung. The note with it: 10 µM.
In another experiment the test system is A549/ATCC NSCLC. The settings on record: 10 µM unless noted.
In another experiment the test system is 786-0 renal. The settings on record: 10 µM unless noted.
A further experiment has as its system COLO 205 colon. The note with it: 10 µM unless noted.

This is part of a sample that, as a whole, favours compounds with a hit. Of some 83,000 tested, about 20% had one in any assay.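 Percent growth is the endpoint: 0 to 100 indicates growth inhibition (40 means 60% inhibition), 0 means no net growth, and negative values indicate cell death.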 Unmarked numbers belong to inactive results. Calls of active or inactive are those of the source. How the source made its calls: active means growth percent below 10; inactive means the rest.

Take `O=S(=O)(Nc1ncccn1)c1ccc(Nc2ccc3nnc(-c4ccncc4)n3n2)cc1`: the growth in the experiment with NCI-H23 lung is 99.6%; with NCI-H322M lung it was 112%; in the experiment on HOP-62 NSCLC, 104%; with NCI-H460 lung it was 96.4%; with NCI-H522 lung, 113%; with A549/ATCC NSCLC, 104%. The growth in the experiment with 786-0 renal was 103%; with COLO 205 colon, 107%.
On to `Brc1ccccc1Nc1ccc2nnc(-c3ccncc3)n2n1`, for which the growth was 92.3% in the experiment with NCI-H23 lung; 95.6% with NCI-H322M lung; 95.1% in the experiment on HOP-62 NSCLC; 104% with NCI-H460 lung; -71.2% (active) with NCI-H522 lung; 101% with A549/ATCC NSCLC. Moreover, the growth in the experiment on 786-0 renal is 101%; with COLO 205 colon it was 103%.
`COc1ncnc2c1ncn2C/C(Br)=C(\Br)CCl`: the growth in the experiment with NCI-H23 lung is 15.1%; in the experiment with NCI-H322M lung, 78.9%; in the experiment on HOP-62 NSCLC, 15.6%; in the experiment on NCI-H460 lung it was -40.7% (active); in the experiment on NCI-H522 lung it was -72.1% (active); with A549/ATCC NSCLC it was 9.47% (active). Also, the growth is 7.78% (active) in the experiment on 786-0 renal and -82.6% (active) in the experiment with COLO 205 colon.
Take `COC(=O)[C@@H]1CCCN1C(=O)[C@@H]1CCCN1C(=O)[C@@H](Cc1c[nH]c2ccccc12)NC(=S)Nc1cc(C(F)(F)F)cc(C(F)(F)F)c1`: the growth with NCI-H23 lung is 74.2%; with NCI-H322M lung it was 75.8%; with HOP-62 NSCLC, 83.3%; in the experiment with NCI-H460 lung, 51.6%; with NCI-H522 lung, 73.2%; in the experiment with A549/ATCC NSCLC, 56.4%. Besides, the values for the growth in the experiment with 786-0 renal and in the experiment on COLO 205 colon were 69.8% and 16.8%, respectively.
As to `Oc1ccc(Cl)cc1CNc1nc2ccccc2[nH]1`, the growth in the experiment with NCI-H23 lung is 65.2%; with NCI-H322M lung, 101%; with HOP-62 NSCLC, 82.7%; in the experiment on NCI-H460 lung it was -33.9% (active); in the experiment on NCI-H522 lung it was 62%; in the experiment on A549/ATCC NSCLC, -14.1% (active). For the same compound, the growth with 786-0 renal was 60.7%; with COLO 205 colon, 65.1%.
With `Clc1ccccc1Nc1ccc2nnc(-c3ccncc3)n2n1`, the growth with NCI-H23 lung was 101%; in the experiment on NCI-H322M lung, 102%; in the experiment on HOP-62 NSCLC, 112%; with NCI-H460 lung, 109%; in the experiment on NCI-H522 lung, -55.8% (active); in the experiment on A549/ATCC NSCLC, 89.9%. The growth in the experiment with 786-0 renal is 75.7%; in the experiment with COLO 205 colon, 106%.
Turning to `COc1cc(C2CC(=O)Nc3c2ccc2ccccc32)cc(Br)c1OC` (stereo not drawn), the growth in the experiment with NCI-H23 lung was 28.5%; in the experiment with NCI-H322M lung it was 33.1%; in the experiment on HOP-62 NSCLC, 24.9%; in the experiment on NCI-H460 lung, 3.08% (active); in the experiment with NCI-H522 lung, -42.7% (active); with A549/ATCC NSCLC it was 18.6%. Besides, the growth is 30.6% with 786-0 renal and -57.5% (active) in the experiment on COLO 205 colon.
As for `O=C1NC(=S)S/C1=C\c1cccc([N+](=O)[O-])c1`, the growth with NCI-H23 lung is 89.6%; in the experiment with NCI-H322M lung, 132%; in the experiment with HOP-62 NSCLC, 114%; with NCI-H460 lung it was 104%; in the experiment on NCI-H522 lung it was 107%; in the experiment with A549/ATCC NSCLC it was 103%. For the same compound, the growth was 91.5% in the experiment on 786-0 renal and 110% in the experiment with COLO 205 colon.
As for `CC1SC(c2cccc(Oc3ccccc3)c2)N(CCc2cccs2)C1=O` (stereo not drawn), the growth is -14.2% (active) in the experiment on NCI-H23 lung; 4.21% (active) with NCI-H322M lung; 6.21% (active) in the experiment with HOP-62 NSCLC; -64.2% (active) with NCI-H460 lung; -50.8% (active) in the experiment with NCI-H522 lung; -9.36% (active) in the experiment with A549/ATCC NSCLC. In addition, the figures for the growth with 786-0 renal and in the experiment on COLO 205 colon were -29.6% (active) and -60.1% (active), respectively.
Take `CCCN(CCC)c1ccc(/C=C/c2ccc3cc(OCC)ccc3n2)cc1`: the growth is 83.8% in the experiment on NCI-H23 lung; 105% in the experiment on NCI-H322M lung; 125% in the experiment on HOP-62 NSCLC; 95.1% in the experiment on NCI-H460 lung; 76.8% in the experiment with NCI-H522 lung; 87.4% in the experiment with A549/ATCC NSCLC. In addition, the growth in the experiment with 786-0 renal was 91.1%; in the experiment on COLO 205 colon it was 112%.
For `COc1ccc(OC)c(C2C(C#N)=C(N)Oc3cc(O)ccc32)c1` (stereo not drawn), the growth with NCI-H23 lung was 88%; in the experiment on NCI-H322M lung, 102%; in the experiment on HOP-62 NSCLC, 97.4%; in the experiment with NCI-H460 lung, 108%; with NCI-H522 lung it was 80.3%; in the experiment on A549/ATCC NSCLC, 97.1%. In addition, the growth is 96.7% with 786-0 renal and 101% in the experiment on COLO 205 colon.
For the compound `O=C(Nc1ccccc1)Oc1cccc2cccnc12`, the growth with NCI-H23 lung was 87.1%; with NCI-H322M lung, 138%; in the experiment on HOP-62 NSCLC, 99.6%; in the experiment with NCI-H460 lung, 74.8%; in the experiment on NCI-H522 lung it was -4.77% (active); with A549/ATCC NSCLC, 93.3%. Also, the growth with 786-0 renal was 99.9%; in the experiment with COLO 205 colon it was 72.1%.
Consider `Cc1ccc(C2SCC(=O)N2NC(=O)c2[nH]c3ccc(F)cc3c2-c2ccccc2)cc1` (stereo not drawn), for which the growth in the experiment with NCI-H23 lung was 86.6%; with NCI-H322M lung, 111%; with HOP-62 NSCLC it was 109%; with NCI-H460 lung, 92.2%; with NCI-H522 lung, 67.8%; in the experiment with A549/ATCC NSCLC it was 74.1%. The growth was 105% in the experiment with 786-0 renal and 104% in the experiment with COLO 205 colon.
Take `Cc1ccc(S(=O)(=O)c2ccc3[nH]c(=O)[nH]c(=O)c3c2)cc1`: the growth with NCI-H23 lung is 102%; in the experiment on NCI-H322M lung it was 106%; in the experiment with HOP-62 NSCLC it was 106%; in the experiment with NCI-H460 lung it was 114%; with NCI-H522 lung, 84.9%; in the experiment with A549/ATCC NSCLC, 80.7%. Besides, the growth with 786-0 renal was 96.5%; with COLO 205 colon it was 99.3%.
For `O=C1C(N2CCOCC2)=Cc2cccc3cccc1c23`, the growth in the experiment with NCI-H23 lung is 100%; with NCI-H322M lung it was 111%; in the experiment with HOP-62 NSCLC, 89%; in the experiment on NCI-H460 lung, 93.2%; in the experiment with NCI-H522 lung, 89.4%; with A549/ATCC NSCLC it was 88.5%. In addition, the growth with 786-0 renal is 103%; in the experiment on COLO 205 colon it was 93.7%.
As for `Clc1ccc(Nc2nc(Nc3ccccc3)nc(Nc3ccc(-c4cc(-c5ccc(Cl)cc5)on4)cc3)n2)cc1`, the growth in the experiment with NCI-H23 lung is 72.2%; in the experiment with NCI-H322M lung, 77.6%; with HOP-62 NSCLC it was 75.6%; in the experiment with NCI-H460 lung it was 7.19% (active); in the experiment with NCI-H522 lung, 26.2%; in the experiment on A549/ATCC NSCLC, 38.9%. The growth with 786-0 renal is 53.9%; with COLO 205 colon, 69.8%.

The values are drawn from PubChem BioAssay (NCI).
